# A selection: hits, their analogues and other compounds. The true share with any hit is near 3.1%.
# PAX8 reporter = lowers PAX8-driven luciferase in RMG-I cells | 360,000 tested, 1.2% active | AID 652154 | inhibition, % at 12.6 µM | RMG-I TPO-luciferase reporter, SteadyGlo, 24 h;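 active means mean replicate inhibition at least 60% with every replicate also reaching 60%; inconclusive means only one of the two criteria is met; inactive means mean below 60% and not all replicates reaching 60%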;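 further: luciferase light reporting Pax8 driven TPO promoter activity; plate controls were median of neutral control wells for no effect and mitoxantrone controls for full effect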
# Env fusion inh = blocks HIV Env-driven cell-cell fusion; HeLa-JRFL Env/CEM21 cell fusion, luciferase; 360,000 tested, 1.1% active; inhibition, % at 12.3 µM;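 active means mean replicate inhibition score of at least 50 and every replicate individually at or above 50; inconclusive means only one of the two criteria met; inactive means mean below 50 and not all replicates reaching 50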;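 further: 0% = plate neutral controls and 100% = maraviroc near 300 nM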
# miR122 inh = blocks miR-122 activity in Huh7 sensor cells; AID 602342; Huh7 miR-122 Renilla luciferase sensor, 48 h; neutral wells = 0, positive control = 100; 340,000 tested, 0.3% active; activation (reporter increase), % at 12.5 µM;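 active means mean replicate activation score at least 90 and every replicate individually at or above 90; inconclusive means only one of the two criteria met; inactive means neither criterion met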;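 further: higher luciferase means less miR-122 activity so hits act as miR-122 inhibitors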
# Statin myotox sup = suppression of simvastatin myotoxicity; C2C12 myotubes + simvastatin, ATP luminescence, 48 h; scaled: DMSO 0, geranylgeraniol control 100; rescue of ATP level, % at 7.49 µM; 330,000 tested, 0.78% active;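 active means mean ATP rescue above about 67%, or every replicate alone reaching that limit, limit read from the data, passing the limit was not always enough; inconclusive means no clear call, values can overlap the other calls; inactive means mean under the limit and some replicate under it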;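 further: myotubes were challenged with 10 µM simvastatin during compound exposure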
# INS-1E GSIS act = GLuc luminescence reporter in INS-1E cells, primary screen for activators of glucose-dependent secretion of insulin; activation, % at 16.6 µM; 370,000 tested, 0.61% active; INS-1E GLuc reporter insulin secretion, 2-3 h;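 active means lowest replicate activation of at least 40%, so every replicate reaches that level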;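 further: 0% = median of neutral control wells and 100% = median of IBMX positive control wells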
# EWS-Fli inh = blocks EWS/Fli oncoprotein-driven transcription | A673 NR0B1-luciferase reporter, viability-normalised | inhibition, % at 12.6 µM | 350,000 tested, 0.67% active | AID 651661;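 active means mean inhibition of at least 50% after viability correction, with every replicate also passing that limit; inconclusive means mean reaches 50% but only one of two replicates passes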;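 further: firefly luciferase signal divided by Alamar Blue viability fluorescence both relative to DMSO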
# Active calls of the source: *; u = inconclusive; x = not tested or not shown; [ ] = another dose, or the depositor's remark.
SMILES,PAX8 reporter,Env fusion inh,miR122 inh,Statin myotox sup,INS-1E GSIS act,EWS-Fli inh
COc1ccc2c3c(n(C)c2c1)[C@@H](CO)N(Cc1ccncc1)CC31CCN(C(=O)C2CCCC2)CC1,4,x,x,x,-17,12
Cc1ccccc1-c1ccc2c(c1)O[C@@H](CN(C)C(=O)C1CC1)[C@H](C)CN([C@H](C)CO)S2(=O)=O,x,-10[16.7 µM],x,-41,-16,-4
CC(C)C#Cc1cnc2c(c1)C(=O)N([C@H](C)CO)C[C@@H](C)[C@H](CN(C)Cc1ccccn1)O2,20,15[16.7 µM],-3[16.7 µM],35,3,13
CNC[C@H]1Oc2cc(C#CC3(O)CCCC3)ccc2S(=O)(=O)N([C@@H](C)CO)C[C@H]1C,8,x,39[16.7 µM],-8,3,-6
Cc1ccc(S(=O)(=O)Nc2ccc3c(c2)C(=O)N([C@@H](C)CO)C[C@@H](C)[C@@H](CN(C)Cc2ccc4c(c2)OCO4)OCCCC[C@H](C)O3)cc1,72*,-163[16.7 µM],-4[16.7 µM],29,-20,3
C[C@H](CO)N1C[C@H](C)[C@@H](CN(C)Cc2ccc(-c3ccccc3)cc2)Oc2ccc(NS(=O)(=O)c3cn(C)cn3)cc2CC1=O,x,x,x,x,19,x
COc1ccc(CNC(=O)c2c(C)oc3c2C(=O)c2ccccc2C3=O)cc1,28,64*,12,35,x,32
Cc1ccc(S(=O)(=O)N(C)C[C@H]2Oc3ccc(NC(=O)Cc4ccccc4)cc3CC(=O)N([C@@H](C)CO)C[C@@H]2C)cc1,5,12[16.7 µM],3[16.7 µM],85*,-12,11
O=C(O)CCC(NC(=O)c1ccc(Cl)cc1)C(=O)O (stereo not drawn),-5,12,x,x,13,-6
Cc1ccc(-c2ccc3c(c2)O[C@H](CN(C)Cc2ccccn2)[C@@H](C)CN([C@H](C)CO)S3(=O)=O)cc1,x,-11[16.7 µM],65[16.7 µM],-87,-31,63*
O=C(O)C1C=CC(C(=O)O)c2ccccc21 (stereo not drawn),93*,37,x,x,x,-10
O=C(Nc1ccc2cn[nH]c2c1)c1c(Cl)cccc1Cl,14,-22,-1,x,0,-10
COc1ccc2c3c([nH]c2c1)[C@@H](CO)N(C(=O)Cc1ccccc1)CC31CN(C(=O)Nc2ccccc2F)C1,x,x,x,x,-14,0
COc1ccc(NC(=O)N[C@@H]2CC[C@@H](CCn3cc(-c4ccccn4)nn3)O[C@H]2CO)cc1,-5,-5[16.7 µM],3[16.7 µM],1,7,-2
COc1ccc(NC(=O)Nc2ccc3c(c2)C(=O)N([C@H](C)CO)C[C@@H](C)[C@@H](CN(C)Cc2ccc(C(F)(F)F)cc2)OCCCC[C@@H](C)O3)cc1,44,u,-2[16.7 µM],19,-11,4
O=C(NCc1cc(C(F)(F)F)ccc1Cl)c1cccc2c1C(=O)c1ccc(N3CCC(N4CCCCC4)CC3)cc1S2(=O)=O,94*,16,-1,-9,-5,48
CCC1CCCCN1S(=O)(=O)c1ccc(C(=O)Nc2nnc(C3CC3)o2)cc1 (stereo not drawn),x,20,x,-10,x,18
COc1ccc2c3c([nH]c2c1)[C@H](CO)N(S(C)(=O)=O)CC31CCN(C(=O)c2ccccc2)CC1,x,x,x,x,-2,-4
Cc1cc(C(C)(C)C)cc(S(=O)(=O)Nc2ccc(O)c(C(=O)O)c2)c1C,x,-2,5,55,-17,x
COc1cc(/C=N/Nc2nnc3c(n2)[nH]c2ccccc23)ccc1O,80*,x,3,x,x,27
CCc1cc[n+](C2=C([O-])c3ccccc3C(=O)/C2=N\S(=O)(=O)c2cccs2)cc1,87*,u,x,x,-12,3
Cc1ccc(C(=O)Nc2nc(-c3ccccn3)cs2)cc1S(=O)(=O)N1CCOCC1,82*,54,-7,-78,33,15
C[C@H](CO)N1C[C@H](C)[C@H](CN(C)C)Oc2ccc(NS(=O)(=O)c3cccs3)cc2CC1=O,-13,x,0[16.7 µM],-9,-6,-4
Cc1cc(N2CCN(Cc3ccccc3)CC2)n2nc(C)c(-c3ccccc3)c2n1,x,63*,-5,10,x,x
Cc1[nH]nc2c1C(c1ccsc1)C(C#N)=C(N)O2 (stereo not drawn),x,x,0,141*,-5,x
SMILES,PAX8 reporter,Env fusion inh,miR122 inh,Statin myotox sup,INS-1E GSIS act,EWS-Fli inh
O=C(c1ccc2c3c(cccc13)CC2)C1CCCN(C(=O)c2ccc(=O)[nH]c2)C1 (stereo not drawn),18,21,x,x,-5,-5
CC(C)CC#Cc1ccc2c(c1)O[C@@H](CN(C)C(=O)C1CCC1)[C@@H](C)CN([C@H](C)CO)S2(=O)=O,x,18[16.7 µM],157*[16.7 µM],6,-11,11
CO[C@H]1CN(C)C(=O)c2cc(NS(C)(=O)=O)ccc2OC[C@H](C)N(Cc2ccccc2)C[C@@H]1C,-1,6[16.7 µM],-13[16.7 µM],-5,8,12
COC(=O)C[C@H]1C[C@@H]2c3cc(NC(=O)NC4CCCCC4)ccc3O[C@@H]2[C@H](CO)O1,-19,3[16.7 µM],5[16.7 µM],-11,-3,-5
COc1ccc(NC(=O)NCCCN2CCN(c3cc(C)ccc3C)CC2)cc1,26,59*,x,-45,-5,18
C=CCNC(=O)[C@@H]1[C@H]2C(=O)O[C@H](c3ccccc3)[C@H](c3ccccc3)N2[C@H](c2ccccc2OCCO)[C@@]12C(=O)N(C(=O)OCCOC)c1ccc(C#CC3=CCCCC3)cc12,68*,-3[16.7 µM],x,x,x,11
CC(C)Oc1ccccc1C1CC(=O)Nc2cc3c(cc21)OCO3 (stereo not drawn),68*,-4,35,-58,x,x
CCC1(C)Nc2ccccc2C(=O)N1O (stereo not drawn),x,x,10,118*,x,x
C[C@@H]1CN([C@@H](C)CO)C(=O)c2cc(NC(=O)Nc3ccc(F)cc3)ccc2O[C@@H](C)CCCCO[C@H]1CN(C)Cc1ccc2c(c1)OCO2,3,18[16.7 µM],-5[16.7 µM],-204,-19,8
N#CN=CN1CC=C(c2ccc(Cl)cc2)CC1,-9,63*,x,x,67*,5
Cc1ccc(OCc2nnc(SCC(=O)c3ccccc3)n2Cc2ccco2)cc1,x,x,7,77*,x,x
CO[C@H]1CN(C)C(=O)c2cc(NC(=O)Nc3ccc(F)cc3)ccc2OC[C@@H](C)NC[C@@H]1C,x,x,2[16.7 µM],-14,3,-5
O=C(C[C@H]1CC[C@H]2[C@@H](COC[C@H](O)CN2C(=O)Cc2ccccc2)O1)NC1CCC1,3,x,2[16.7 µM],-12,5,-6
Cc1ccc(S(=O)(=O)N2c3ccccc3-c3c(ssc3=S)C2(C)C)cc1,-9,50,-3,x,x,-2
COc1cc(NC(=O)c2cc3cccc(OC)c3o2)cc(C(=O)Nc2cccc(C(F)(F)F)c2)c1,92*,15,9,-10,-2,29
O=C(N/N=C/c1ccc(Cl)c([N+](=O)[O-])c1)c1cc(-c2ccc3c4c(cccc24)CC3)n[nH]1,97*,-35,8,-11,5,24
Clc1ccc(CNc2nc(N3CCOCC3)nc(N3CCOCC3)n2)cc1,12,38,129*,-6,x,x
CCOCC(=O)NC1CCc2cc(OC)c(OC)c(OC)c2-c2ccc(SC)c(=O)cc21 (stereo not drawn),86*,x,74,x,-38,u
CCOC(=O)c1cnn(CCOC(=O)c2cccc(F)c2)c1NC(=O)c1cccc(F)c1,110*,x,36,0,8,-5
C[C@H](CO)N1C[C@H](C)[C@@H](CN(C)Cc2ccc(Cl)c(Cl)c2)Oc2ccc(NC(=O)Cc3cn(C)c4ccccc34)cc2CC1=O,x,1[16.7 µM],-24[16.7 µM],127*,6,18

# Source: PubChem (Broad Institute)
